TWEAK Fn14 block: blocks TWEAK-Fn14 interaction in a reporter cell assay; TWEAK-stimulated Fn14 reporter cells, luciferase luminescence, 8 h; inhibition, % at 10 µM; actives 2% (n = 360,000); in the data active means inhibition above about 50%
HSP90 refold inh: blocks HSP90-mediated luciferase refolding in reticulocyte lysate | Rabbit reticulocyte lysate, luciferase refolding luminescence, 3 h | inhibition, % at 5.6 µM | actives 0.91% (n = 290,000);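 active means inhibition above the screen-wide mean plus 3 SD, computed separately per campaign, cut at about 16% in these data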;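 further: 0% = DMSO wells and 100% = 60 µM geldanamycin wells; inhibitors lower the luminescence because luciferase stays unfolded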
LGR2 inh: inhibitors of bursicon-induced Drosophila LGR2 receptor cAMP signaling. actives 0.35% (n = 380,000). AID 720647. inhibition, % at 9.99 µM. HEK293 LGR2, CRE-luciferase, bursicon-stimulated, 4 h;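 active means drop in luminescence signal, shown as inhibition above about 50% in the replicate tests, limit read from the data, passing the limit was not always enough; inconclusive means probably only some replicates passing the limit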;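 further: agonist challenge used bursicon conditioned medium at about half maximal strength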
TROY signal inh: TROY signaling inhibition; Q293 LMP1-TROYcd NF-kB luciferase reporter, 4 h; inhibition, % at 10 µM; actives 0.98% (n = 360,000); AID 1347056;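 active means compounds whose plate-normalised and pattern-corrected inhibition of the luciferase reporter signal at the single screening dose is 50% or more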
* = called active by the depositor; u = inconclusive; x = no result given; ! = not active in a repeat. A selection: hits, their analogues and other compounds. The true share with any hit is near 2.2%.

SMILES	TWEAK Fn14 block	HSP90 refold inh	LGR2 inh	TROY signal inh
O=C1/C(=N\S(=O)(=O)c2cccs2)C([n+]2ccccc2)=C([O-])c2ccccc21	26.8	9.3	u	83.3*
O=C(Nc1ccc2c(c1)OCCO2)c1ccc2nccnc2c1	70.2*	13.6	32.3	-32.0
CC(=O)N1[C@H](C(=O)NCc2ccccc2)[C@@H](CO)[C@@H]2Cn3c(cccc3=O)[C@@H]21	x	x	-6.6	x
COc1ccccc1Cn1c(=O)c2ccccc2n2c(Sc3ncnc4sccc34)nnc12	88.5*	0.3	x	46.7
COc1ccc(Nc2cc(C)c3cc([N+](=O)[O-])ccc3n2)cc1	50.8*	0.9	1.4	-13.2
C[C@H](CO)N1C[C@H](C)[C@H](CN(C)Cc2ccc3c(c2)OCO3)Oc2ccc(NC(=O)Nc3cccc4ccccc34)cc2CC1=O	x	x	-5.1	x
Cc1cc(C(=O)COC(=O)c2ccc[nH]c2=O)c(C)n1-c1ccccc1	58.4*	0.3	x	71.1*
Cc1c(C(c2cc3c(cc2Br)OCO3)c2c(C)n(C)n(-c3ccccc3)c2=O)c(=O)n(-c2ccccc2)n1C	64.2*	-1.0	-2.3	6.2
CNc1nc(-c2ccc3c(c2)CCN3C(=O)c2cccc(F)c2)cs1	-5.2	11.2	-6.5	-24.8
CC(=O)c1cccc(NC(=O)N2CCCC2C(=O)Nc2cccc(C)c2)c1 (stereo not drawn)	65.8*	-0.1	x	11.9
O=C(O)CCCCCCCCCCP(=O)(c1ccccc1)c1ccccc1	-93.6	-0.9	9.8	3.5
COc1ccc2c3c([nH]c2c1)[C@H](CO)N(Cc1cc(F)ccc1F)CC31CN(C(C)=O)C1	x	x	-1.3	x
CCC(=O)N1CC2(CCN(Cc3ccncc3)CC2)c2c(n(C)c3cc(OC)ccc23)[C@H]1CO	x	x	-9.5	x
COCC(=O)N(C)C[C@@H]1Oc2ncc(C#CC(C)(C)O)cc2C(=O)N([C@H](C)CO)C[C@H]1C	x	x	9.3	x
Nc1c(S(=O)(=O)c2cccs2)c2nc3ccccc3nc2n1Cc1cccs1	24.5	1.7	x	69.8*
Nc1nc(SCC(=O)C23CC4CC(CC(C4)C2)C3)n[nH]1	72.0*	2.0	x	x
CC(=O)c1c(C)[nH]c(C(=O)COc2cc(C)ccc2C(C)C)c1C	63.9*	3.7	x	48.5
CCCc1[nH]nc2c1C(C1CCCCC1)C(C#N)=C(N)O2 (stereo not drawn)	54.7*	1.6	x	6.6
Cc1ccc(-n2c(-c3cnccn3)n[nH]c2=S)c(Br)c1	-9.4	1.5	14.1	7.3
CO[C@H]1CN(C)C(=O)c2ccc(NC(=O)c3cccc(F)c3)cc2OC[C@@H](C)N(C)C[C@@H]1C	x	x	6.0	x
CC(NC(=O)CSc1nc2ccc(N)cc2s1)c1ccccc1 (stereo not drawn)	20.8	-4.5	x	51.9*
COc1ccc(C(=O)Nc2c(-c3ccccc3)nc3ccccn23)c(OC)c1	56.0*	3.5	-4.4	12.3
CCCCCCCCCCn1c2c(c(=N)c3c1CCC3)CCC2	71.9*	5.9	x	57.1*
CCCCCCCCn1c2c(c(=N)c3ccccc31)CCC2	70.6*	0.2	u	47.1
O=C(CNC(=S)N(Cc1ccccc1F)C1CCCCC1)NCCN1CCOCC1	-7.8	-4.4	9.6	-3.2
SMILES	TWEAK Fn14 block	HSP90 refold inh	LGR2 inh	TROY signal inh
Cc1cccc(OCC(=O)NCCNC(=O)c2ccco2)c1	25.0	-2.3	7.1	-14.2
O=C(/C=C/Nc1ccc(Br)cc1F)c1ccco1	63.3*	10.2	88.7*	17.7
CC(=O)Oc1ccc(-c2ccc(C(=O)NCCc3ccc(S(N)(=O)=O)cc3)cc2)cc1	-3.9	3.5	-6.7	-9.4
Nc1ccc2c(c1)C(=O)C(=O)c1ccccc1-2	105.5*	16.3*	x	59.5*
CCCc1cc(-c2[nH]ncc2-c2ccc3c(c2)OCCCO3)c(O)cc1OC	x	0.0	x	x
Cc1cnc(NC(=O)C2CC(=O)N(c3ccc4c(c3)OCCO4)C2)s1 (stereo not drawn)	29.7	x	22.6	-0.3
NC1=C(Br)C(=O)c2ncccc2C1=O	102.8*	x	101.0*	68.2*
CCn1c2ccccc2c2cc(/C=N/O)ccc21	71.2*	-1.4	27.0	34.1
COc1cc(NC(=O)c2ccnc(N)c2)cc(C(=O)Nc2cccc(C(F)(F)F)c2)c1	-20.3	x	-16.7	-28.8
C[C@@H]1CN([C@@H](C)CO)C(=O)c2cc(-c3ccc(C(=O)N(C)C)cc3)cnc2O[C@H]1CN(C)C(=O)C1CC1	x	x	-2.2	x
Nc1ccc(O)c(-c2nc3ccccc3s2)c1	11.9	0.6	x	-9.4
Cc1c(C(=O)Nc2ccc(F)cc2)oc2ccc(S(=O)(=O)N3CCC4(CC3)OCCO4)cc12	53.5*	0.7	x	33.5
COc1cc(NC(=O)c2cnc(N)o2)cc(C(=O)Nc2cccc(C(F)(F)F)c2)c1	57.1*!	x	6.3	24.7
CNC[C@@H]1Oc2ccc(NC(=O)c3ccncc3)cc2C(=O)N([C@H](C)CO)C[C@H]1C	x	x	16.5	x
O=C1/C(=C\c2ccncc2)CCc2ccccc21	30.5	x	21.1	14.7
CCOC(=O)N1CCC(NC(=O)c2ccc3c(c2)N(C)C(=O)/C(=C/c2cccc(OC)c2)S3)CC1	74.7*	-0.1	4.3	60.8*
CC(=O)c1ccc(NC(=O)c2ccc3c(=O)n4c(nc3c2)CCCCC4)cc1	13.6	-1.8	1.4	4.1
C[C@@H]1CCCCO[C@@H](CN(C)C(=O)Nc2ccc3c(c2)OCO3)[C@H](C)CN([C@@H](C)CO)C(=O)c2cc(N(C)C)ccc2O1	x	x	2.7	x
O=c1cc(-c2c(F)c(F)c(F)c(F)c2F)oc2ccccc12	5.7	-4.1	67.2*	65.7*
CC(NC(=O)Cn1cnc([N+](=O)[O-])n1)c1ccccc1 (stereo not drawn)	-1.5	16.3*	x	-2.0
C[C@H](CO)N1C[C@H](C)[C@H](CN(C)C(=O)NC2CCCC2)Oc2ncc(-c3ccccc3F)cc2C1=O	x	x	-0.1	x
O=C(CSc1nnc(-c2ccc(Cl)cc2)n1Cc1ccco1)Nc1ccc2c(c1)OCCO2	10.1	-2.1	x	52.1*
Cn1c(C(=O)Nc2ccccc2)cc2sccc21	12.1	-2.4	x	-40.1
Cc1cc(C)cc(NC(=S)Nc2cccc3ccccc23)c1	-1.5	2.6	14.4	32.9
CN1CCN(C(=O)C[C@@H]2CC[C@H]3[C@H](COc4ccc(NC(=O)C5CCC5)cc4C(=O)N3C)O2)CC1	x	x	9.1	x
SMILES	TWEAK Fn14 block	HSP90 refold inh	LGR2 inh	TROY signal inh
O=S(=O)(Nc1cccc2ccccc12)c1cccs1	-7.2	-2.8	-7.7	-0.1
COC(=O)/C(=C1/Oc2cc(C)oc(=O)c2S1)C(F)(F)F	98.4*	2.5	41.7	20.3
CCOc1ccccc1CNC(=O)C1CCN(C(=O)c2sccc2-n2cccc2)CC1	64.0*	-2.2	0.5	25.7
C[C@@H]1CN([C@@H](C)CO)C(=O)c2cc(NC(=O)Nc3ccc4c(c3)OCO4)ccc2O[C@@H]1CN(C)S(=O)(=O)c1ccc(Cl)cc1	x	x	16.5	x
COCC#Cc1ccc2c(c1)O[C@@H](CN(C)C(=O)NC(C)C)[C@H](C)CN([C@@H](C)CO)S2(=O)=O	x	x	9.4	x
CCOC(=O)c1ccc(Oc2nc(SC)nc(N(C)C)n2)cc1	73.5*	-0.2	x	x
